Results taken from ChEMBL document CHEMBL3433997, “St. Jude Leishmania screening dataset” (2016).
“And” between values parts separate entries of the source, which are not always exact repeats. Equal values may be shown once.

How the values were obtained:
Assay type in all cases: functional
[1] = molecular target: Solute carrier family 2, facilitated glucose transporter member 1 (Homo sapiens) (UniProt P11166); assay: ST_JUDE_LEISH: Cytotoxicity at 2uM final concentration against transgenic Leishmania Mexicana promastigotes LmGLUT1 that are glucose transport deficient and complemented with the human glucose transporter GLUT1. Activity is measured by DNA content using SYBR green in vitro
Sequence of Solute carrier family 2, facilitated glucose transporter member 1 (Homo sapiens) (P11166 whole entry): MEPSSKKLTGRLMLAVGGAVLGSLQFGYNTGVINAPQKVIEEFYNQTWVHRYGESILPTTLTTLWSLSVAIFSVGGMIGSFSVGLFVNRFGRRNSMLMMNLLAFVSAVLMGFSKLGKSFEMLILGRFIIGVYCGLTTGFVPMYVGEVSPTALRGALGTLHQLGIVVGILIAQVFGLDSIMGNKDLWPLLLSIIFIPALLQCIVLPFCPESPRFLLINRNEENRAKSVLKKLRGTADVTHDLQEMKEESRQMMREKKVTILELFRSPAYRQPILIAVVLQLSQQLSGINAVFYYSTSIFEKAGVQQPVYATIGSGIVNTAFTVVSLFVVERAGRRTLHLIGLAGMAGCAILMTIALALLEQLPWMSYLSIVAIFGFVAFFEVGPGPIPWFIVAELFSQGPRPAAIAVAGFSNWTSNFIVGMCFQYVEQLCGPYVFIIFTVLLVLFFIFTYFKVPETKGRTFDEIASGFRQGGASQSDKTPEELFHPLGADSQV

[2] = molecular target: Hexose transporter 1 (Plasmodium falciparum) (UniProt O97467); assay: ST_JUDE_LEISH: Cytotoxicity at 2uM final concentration against transgenic Leishmania Mexicana promastigotes LmPfHT that are glucose transport deficient and complemented with the Plasmodium falciparum hexose transporter. Activity is measured by DNA content using SYBR green in vitro
[3] = molecular target: Glucose transporter (Leishmania mexicana) (UniProt O61059); assay: ST_JUDE_LEISH: Cytotoxicity at 2uM final concentration against transgenic Leishmania Mexicana promastigotes LmGT2 that are glucose transport deficient and complemented with the L. Mexicana glucose transporter 2. Activity is measured by DNA content using SYBR green in vitro

Compound | inhibition [1] | inhibition [2] | inhibition [3]
Cc1cccc2nc(-c3ccc(-c4cccc(CNCCc5ccncc5)c4)s3)[nH]c12 | 3.13% | 1.49% | 2.73%
O=C(O)C1CC(=O)N(c2ccc(Cl)cc2)C1 (configuration not stated) | -1.68% | -0.45% | -1.26%
Cc1cccc2nc(-c3ccc(-c4cccc(CNCCNC(=O)c5ccnn5C)c4)s3)[nH]c12 | 3.8% | 4.31% | 3.87%
CC(=O)c1ccc(-c2ccccc2)s1 | 2.16% | 3.72% | 1.61%
Cc1ccoc1C(=O)Nc1ccc(-c2cccc(-c3nc4cccc(C)c4[nH]3)c2)cc1 | 2.21% | 2.54% | 1.34%
OC(CNCc1ccccc1Oc1ccccc1)c1cccc(C(F)(F)F)c1 (configuration not stated) | 3.95% | 2.2% | 0.07%
CCc1cccc2c(C#N)cn(CC(=O)Nc3ccc(OC)cc3)c12 | 0.84% | 3.26% | 1.27%
NC(=O)c1cccc(C(=O)Nc2ccc(-c3cccc(-c4nc5cc(C(F)(F)F)ccc5[nH]4)c3)cc2)c1 | 0.39% | -0.82% | -2.19%
CCCCC(=O)Nc1ccc(Nc2nc(C)cc(N3CCCC3)n2)cc1 | 2.54% | 3.88% | 3.88%
O=C(Nc1cccc(-c2cccc(-c3nc4cc(C(F)(F)F)ccc4[nH]3)c2)c1)Nc1ccc(F)c(F)c1F | -0.38% | -0.91% | 0.55%
COc1cc(NC(=O)Nc2ccc(Br)cc2C(=O)Nc2ccc(Br)cc2)cc(OC)c1OC | 5.51% | 4.2% | 5.3%
COc1ccc(C(=O)CCC(=O)N(Cc2ccc(-c3ccc(CNCCc4ccccc4)cn3)cc2)C(C)CN(C)C)cc1F (configuration not stated) | 2.12% | 1.14% | 0.82%
Cc1ccc(CON2C(N)=NC(N)=NC2(C)C)c(Cl)c1.Cc1ccc(CON2C(N)=NC(N)=NC2(C)C)cc1Cl | 2.94% | 4.84% | 1%
COc1ccccc1/C=C/C(=O)N(C)C1CCN(CCCCCNC(=O)/C=C/c2ccc(Cl)c(Cl)c2)CC1 | 4.19% | 2.77% | 5.48%
OCCN1CCN(Cc2ccc(-c3cccc(-c4nc5cc(F)ccc5[nH]4)c3)cc2)CC1 | 2.82% | -0.2% | 0.18%
Cc1ccccc1Cn1ccc2c3c(N)nc(N)nc3ccc21 | 92.7% | 87.7% | 81.9%
OC(CN1c2ccccc2Sc2ccccc21)CN(C1CCCCC1)C1CCCCC1 (configuration not stated) | 6.08% | 6.38% | 3.8%

Compound | inhibition [1] | inhibition [2] | inhibition [3]
Cc1noc(C)c1-c1ccc2c(Nc3nccc4ccccc34)c(C(N)=O)cnc2c1 | 103% | 89.7% | 102%
Cc1ccc(CN2CCCN(Cc3cccc(NC(=O)c4ccc(Cl)c(Cl)c4)c3)CC2)cc1 | -1.13% | -2.91% | -0.82%
Cc1cccc2nc(-c3cccc(-c4cccc(NC(=O)CNC(=O)c5ccc(O)cc5)c4)c3)[nH]c12 | 0.25% | -0.56% | -0.5%
Fc1cc(Cl)ccc1Nc1ccnc2cc(-c3scnc3CNCCN3CCOCC3)ccc12 | 2.02% | 1.16% | 0.33%
Cc1cccc2nc(-c3ccc(-c4ccc(CN5CCN(C6CCN(C)CC6)CC5)cc4)cc3)[nH]c12 | 1.22% | 1.31% | -0.53%
CC(C)(CNC(=O)C1CCN(CC2CCCCC2)CC1)c1nc(-c2ccc(Cl)c(O)c2)c(-c2ccncc2)[nH]1 | 1.84% | 0.23% | 2.71%
COCCNCc1ncsc1-c1ccc2c(Nc3cc(O)ccc3C)ccnc2c1 | 1.05% | 0.61% | 1%
O=C(O)c1cccnc1Sc1ccc(Cl)cc1 | -0.75% | -0.76% | -0.47%
O=C(N[C@H]1CCN(Cc2ccc(OCCN3CCCC3)c(Cl)c2)C1)c1ccc(Cl)c(Cl)c1 | 8.03% | 16.6% | 6.8%
Cc1cc(NCc2ccc(F)cc2)nc2cc(O)ccc12 | 2.81% | 3.64% | 1.59%
CCOc1ccc(C2CCN(CCCCNC(=O)c3ccc(NC(=O)c4ccc(Cl)cc4)cc3)CC2)c(CC)c1 | 0.2% | -0.09% | -0.33%
COCCn1c(C)nc2ccccc2c1=O | 1.04% | 1.69% | -0.79%
CN(C(=O)c1ccccc1)C1c2cc(C#N)ccc2OC(C)(C)C1O (configuration not stated) | 0.42% | 0.76% | 0.38%
CCN(CC)CCN(Cc1ccc(-c2ccc(Cl)cc2)cc1)C(=O)Cn1cc(CN(C)C)c(=O)nc1SCc1ccc(F)cc1 | 0.45% | 0.54% | 1.16%
O=C(NCCCCN1CCCC2c3ccc(O)cc3CCC21)c1ccc(-c2ccccc2)cc1 (configuration not stated) | 0.24% and 13.2% | 1.39% and 1.92% | 0.13% and -0.76%
Fc1ccc2c(NN=Cc3ccccc3)ccnc2c1 | 2.29% | 1.07% | -1.55%
N#Cc1ccc2c(c1)CCN(CCC1CCC(NC(=O)/C=C/c3cccc4cc[nH]c34)CC1)CC2 (configuration not stated) | 8.95% | 9.87% | 3.01%
